High-throughput results (PubChem)
JMJD2A Tudor = qHTS Assay for Inhibitors of JMJD2A-Tudor Domain; Lysine-specific demethylase 4A (Homo sapiens), O75164; AlphaScreen JMJD2A-Tudor / H3K4me3 peptide binding; Potency, µM (highest dose often 114 µM), without a hit: top-dose activity change, negative = inhibition, usual class: inhibitors; 390,000 tested, 4.4% active; AID 504339, 2011; also: potency is read from the fitted curve at half-maximal effect; % is scaled to controls: 0 for no effect and ±100 for the full control effect; nearly all actives have a fitted effect of over 50% in size
Target sequence (O75164 whole entry, looked up, the tested form may be a part): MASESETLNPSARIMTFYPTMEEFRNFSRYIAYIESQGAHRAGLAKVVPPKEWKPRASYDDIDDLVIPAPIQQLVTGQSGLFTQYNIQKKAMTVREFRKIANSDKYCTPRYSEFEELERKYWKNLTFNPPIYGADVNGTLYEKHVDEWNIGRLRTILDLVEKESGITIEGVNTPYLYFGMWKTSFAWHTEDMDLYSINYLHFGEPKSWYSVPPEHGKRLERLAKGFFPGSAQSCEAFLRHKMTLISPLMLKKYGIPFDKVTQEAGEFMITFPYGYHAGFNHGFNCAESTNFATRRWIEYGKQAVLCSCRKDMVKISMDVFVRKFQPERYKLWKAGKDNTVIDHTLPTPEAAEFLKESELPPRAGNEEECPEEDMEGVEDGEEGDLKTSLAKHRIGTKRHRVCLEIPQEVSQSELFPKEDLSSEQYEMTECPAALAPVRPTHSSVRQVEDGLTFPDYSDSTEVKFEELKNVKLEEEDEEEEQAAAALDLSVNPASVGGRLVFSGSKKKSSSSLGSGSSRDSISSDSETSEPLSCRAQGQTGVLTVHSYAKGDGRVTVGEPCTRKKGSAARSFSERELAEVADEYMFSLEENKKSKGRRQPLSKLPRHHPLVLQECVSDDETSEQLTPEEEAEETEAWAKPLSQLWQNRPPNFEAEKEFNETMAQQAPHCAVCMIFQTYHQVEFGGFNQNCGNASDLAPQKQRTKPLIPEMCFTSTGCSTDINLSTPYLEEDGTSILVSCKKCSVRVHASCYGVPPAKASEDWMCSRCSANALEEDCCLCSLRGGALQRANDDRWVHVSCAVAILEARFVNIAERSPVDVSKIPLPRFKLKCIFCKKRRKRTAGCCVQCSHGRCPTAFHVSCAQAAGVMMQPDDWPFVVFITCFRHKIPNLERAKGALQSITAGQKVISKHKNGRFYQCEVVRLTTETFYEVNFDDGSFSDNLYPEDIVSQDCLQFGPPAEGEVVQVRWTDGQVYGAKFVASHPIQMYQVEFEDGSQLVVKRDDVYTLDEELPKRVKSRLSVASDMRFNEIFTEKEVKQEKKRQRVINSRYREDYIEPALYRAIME
HP1b binding inh = HTS for Inhibitors of HP1-beta Chromodomain Interactions with Methylated Histone Tails | Chromobox protein homolog 1 (Homo sapiens), P83916 | AlphaScreen HP1-beta / biotin-H3K9me3 peptide binding | Potency, µM (doses to about 114 µM), without a hit: at the highest dose activity change, negative = inhibition, actives largely listed as inhibitors | 390,000 tested, 0.56% active; also: potency is read from the fitted curve at half-maximal effect; nearly all actives have a fitted effect of over 70% in size
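Compound inhibition of the preformed complex between 50 nM HP1-beta and 50 nM biotinylated H3K9me3 peptide was read by AlphaScreen. Buffer was PBS pH 7.4 with 0.01% Tween-20. Incubations ran 30 min at room temperature, with 10 ug/mL donor/acceptor beads.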
BAZ2B inh = qHTS Assay for Inhibitors of BAZ2B | Bromodomain adjacent to zinc finger domain protein 2B (Homo sapiens), Q9UIF8 | AlphaScreen BAZ2B-H3K14Ac peptide displacement | Potency, µM (doses to about 114 µM), inactives show at the highest dose activity change, negative = inhibition, usual class: inhibitors | 360,000 tested, 4.4% active; also: potency is read from the fitted curve at half-maximal effect; % is scaled to controls: 0 for no effect and ±100 for the full control effect; nearly all actives have a fitted effect of over 60% in size
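BAZ2B (50 nM) with biotin-H3(5-23)K14Ac peptide (50 nM) in PBS pH 7.4, 0.01% Tween-20, preformed 30 min, then compound 30 min at room temperature; top concentration 110uM. AlphaScreen streptavidin donor/nickel chelate acceptor beads (10 ug/mL final), 20 min dark, signal read.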
PI5P4Ka inh = qHTS for Inhibitors of phosphatidylinositol 5-phosphate 4-kinase (PI5P4K); PI5P4Kalpha enzyme, ADP-Glo luminescence, 60 min; hits give low values; max response, %; 330,000 tested, 1.2% active; active = max response of -50% or lower; inconclusive = between -30% and -50%; inactive = -30% or higher; also: value at the top dose of about 77 µM; % is scaled to controls: 0 for no effect and ±100 for the full control effect
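PI5P4Kalpha ADP-Glo assay; 5 microM ATP final; 60 min RT reaction; HEPES pH 7.4/EGTA/CHAPS, 5% DMSO; controls lacking substrate or enzyme; luminescent end-point.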
PLK1 PBD block = qHTS for Inhibitors of PLK1-PDB (polo-like kinase 1 - polo-box domain): Primary Screen. Serine/threonine-protein kinase PLK1 (Homo sapiens), P53350. Plk1 PBD binding of FITC phosphopeptide, fluorescence polarization. Potency, µM, without a hit: max response, negative = inhibition, hits mostly inhibitors. 360,000 tested, 2.8% active. AID 720504, 2013; also: potency is read from the fitted curve at half-maximal effect; series mostly up to about 57 µM; % is scaled to controls: 0 for no effect and ±100 for the full control effect; nearly all actives have a fitted effect of over 65% in size
G9a inh = qHTS Assay for Inhibitors of Histone Lysine Methyltransferase G9a | Histone-lysine N-methyltransferase EHMT2 (Homo sapiens), Q96KQ7 | G9a H3K9 monomethylation, AlphaScreen, 2 h | Potency, µM (highest dose often 102 µM), for inactives: at the highest dose activity, negative = inhibition, most hits filed as inhibitors | 350,000 tested, 8.8% active | AID 504332, 2011; also: potency is read from the fitted curve at half-maximal effect; % is scaled to controls: 0 for no effect and ±100 for the full control effect; nearly all actives have a fitted effect of over 75% in size
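Readings reflect AlphaScreen signal from monomethyl-H3K9 antibody detection. HMT at 20 nM; substrate b-H3K9 500 nM; cofactor SAM 20 uM; 2 h RT reaction; compounds tested as titrations in qHTS with 15 min preincubation.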
Active calls of the source: *; ? = inconclusive; . = no result shown; [ ] = dose if it differs, or a comment. Sampled rows, rich in hits. Any-hit rate of the full collection: about 12%. Unless noted, calls follow the shape of the dose curve; as a rule, active = well fitted curve in the direction sought with a large enough effect; inconclusive = small, poorly fitted or top-dose-only effect, or another doubt; inactive = no such curve, though single readings can be large; an effect the other way counts as inactive or inconclusive.

SMILES	JMJD2A Tudor	HP1b binding inh	BAZ2B inh	PI5P4Ka inh	PLK1 PBD block	G9a inh
Cc1ccc(NC(=O)N/C=C/c2ccc(Cl)cc2)cc1	-22%[11.4 µM]	7%	-36%[57.1 µM]	-17	27µM*	10%
CS(=O)(=O)c1ccccc1C(=O)Nc1ccc(S(=O)(=O)N2CCCC2)cc1	-10%	21%[57 µM]	.	1	3%	.
CCN(CC(=O)Nc1ccccc1C(F)(F)F)C(=O)/C=C/c1ccc(Cl)c([N+](=O)[O-])c1	-14%	20%	-5%	-1	-2%	18µM*
Cc1sc2ncn(CC(=O)NCCCN3CC(C)CC(C)C3)c(=O)c2c1S(=O)(=O)N1CC(C)CC(C)C1 (configuration not stated)	-15%	-5%	2%	0	-10%	9%
O=C(O)c1nc(NCCc2ccccc2)ncc1Cl	?	-9%	-18%	-3	-9%	35µM*
CCOc1ccc(N2C(=O)CC(/C=C3/N(C)c4ccccc4C3(C)C)C2=O)cc1 (configuration not stated)	?	8%	?	-6	-1%	14µM*
CC(=O)N=c1sccn1CC(O)c1ccccc1 (configuration not stated)	-9%	31%	-22%	-3	-7%	-4%
COc1ccc(CN2C(=O)/C(=C/c3ccncc3)SC2=S)cc1	50µM*	?	8.9µM*	1	?	28µM*
CC(C)Cn1c(-c2csc(C(C)C)c2)n[nH]c1=S	?	-10%	-34%	-15	0%	5µM*
CCOC(=O)C1=C(C)N(CCCC(=O)O)C(=O)NC1c1ccccc1Cl (configuration not stated)	-12%	18%	.	-89*	-10%	.
CCCn1c(Nc2nc3ccccc3n2C)nc2ccccc21	56µM*	34%	8.9µM*	24	0%	-1%
Cc1ccc(C(=O)NCCSc2c(C)[nH]c3ccccc23)cc1[N+](=O)[O-]	?	4%	?	10	0%	50µM*
CCOc1ccc(/C=C2\CCc3ccccc3C2=O)cc1	-7%	3%	-3%	1	-8%	-5%
CCOc1ccc(NC(=O)CCNS(=O)(=O)c2ccc3c(c2)CC(C)N3C(C)=O)cc1 (configuration not stated)	25µM*	15%	-14%	?	3µM*	9%[59 µM]
O=C1Nc2ccccc2C1=Nc1ccc(F)cc1	-24%	?	-4%	-3	0%	-9%
C[C@@H]1CCCCO[C@@H](CN(C)Cc2ccc3c(c2)OCO3)[C@@H](C)CN([C@H](C)CO)C(=O)c2cc(N(C)C)ccc2O1	.	.	.	0	-20%	.
Cc1ccc(CCNC(=O)c2ccc(Nc3nc4ccccc4n4nnnc34)cc2)cc1	-5%	31%	3%	.	.	11%[59 µM]
COc1cc(CN2CCCC(C)C2)ccc1OCc1ccccc1 (configuration not stated)	-14%	12%	11%	-7	7%	.
Cn1ncc2c(=S)nc(Cl)[nH]c21	22µM*	-36%	.	?	27µM*	.
COc1cc2nc(NCCC(C)C)n3nc(-c4ccccc4)nc3c2cc1OC	-13%	-10%	-10%	.	.	-13%[59 µM]
COC(=O)C1(Cc2ccccc2)NC(c2ccccc2C)C2C(=O)N(c3ccc4c(c3)OCO4)C(=O)C21 (configuration not stated)	-29%	9%	4%	0	-5%	0.79µM*
CCCCn1c(=O)[nH]c2nc3cc(N)ccc3nc2c1=O	-25%	7%	?	-66*	4.7µM*	3.5µM*
C/C=C/c1ccc(OCC(=O)OCC)c(OC)c1	-9%	21%	8%	-3	-16%	-8%[59 µM]
CS(=O)(=O)Nc1cccc(-c2nc(Nc3ccncc3)c3ccccc3n2)c1	.	.	.	.	.	6%[0.501 µM]
CCN(C(=O)Cn1cc(S(=O)(=O)Cc2ccccc2Cl)c2ccccc21)c1ccccc1	-7%	6%	1%	.	.	-19%[59 µM]
SMILES	JMJD2A Tudor	HP1b binding inh	BAZ2B inh	PI5P4Ka inh	PLK1 PBD block	G9a inh
COc1cccc(NC(=O)CSc2nnc(-c3ccco3)c(-c3ccco3)n2)c1	45µM*	?	50µM*	-63*	13µM*	2.8µM*
Cc1cc(C(=O)OCC(=O)N2CCOCC2)c2ccccc2n1	35µM*	?	7%	-15	15µM*	0%[59 µM]
COc1ccc(NC(=O)c2ccccc2SC)c(OC)c1	-11%	35%	-12%	4	-7%	18µM*
COC(=O)C(=NNc1c(C)n(C)n(-c2ccccc2)c1=O)C(=O)OC	-2%	41%	1%	-6	0%	?
Cc1ccc(-c2[nH]c(-c3ccc(C(=O)O)cc3)nc2-c2ccccc2)cc1	?	-33%	?	2	?	?
COc1cc(CNCc2ccccn2)ccc1OCc1ccc(Cl)cc1Cl	?	5%	?	20	-2%	40%[12.7 µM]
Clc1cccc(CSc2nnc(C3CCNCC3)o2)c1	-12%	23%	-11%	.	.	-38%[59 µM]
CCNC(=S)N1CCc2cc(OC)c(OC)cc2C1COc1ccccc1OC (configuration not stated)	-21%	8%	?	-4	-3%	-43%
O=S(=O)(/N=C/c1c(O)ccc2ccccc12)c1ccccc1	56µM*	79µM*	-20%	-1	15µM*	1.4µM*
Cc1ccc(CN2CCCn3nc(C(=O)NC(C)C)cc3C2=O)cc1	-8%	3%	-34%	.	.	-11%[59 µM]
O=C(NC(=S)NC1CCCc2ccccc21)c1ccc(F)cc1 (configuration not stated)	79µM*	-12%	?	-4	?	-22%
COc1ccc2c(c1)CCC1C2=NN(/C(C)=C\C(C)=O)C1c1ccc(F)cc1 (configuration not stated)	14µM*	-20%	13%	-13	12µM*	16µM*
O=c1[nH]cc(CCc2ccccc2)c(=O)[nH]1	.	.	.	-5	-4%	.
CC(=O)Nc1ccc(NC(=O)c2ccco2)cc1	-7%	23%	10%	-3	0%	18%[2.33 µM]
CCCCCCCCCCCCCCCC[n+]1cccc2ccccc21	?	-13%	50µM*	-59*	?	6.3µM*
CCn1c(-c2ccc(-c3ccccc3)cc2)c[nH]c1=S	-36%	21%	-29%	-23	-13%	?
COc1cccc(/C=C2/SC(=S)N(CCC(=O)N3CCOCC3)C2=O)c1	56µM*	-5%	1%	-7	30µM*	?
